Results: PubChem BioAssay AID488841 (Sanford-Burnham Center for Chemical Genomics, 2010)
Hit rate of the full screen: of about 1,400 compounds, about 380 (27%) were called active.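 Rule for the calls: active = mean inhibition above 50% across duplicate retests at 10 µM; inactive = the rest.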 The list shows a part of the results.

Assay: yeast NALP1 reporter signal suppression – S. cerevisiae, luminescence, single concentration, NALP1 inhibitor project, confirmation (AID 488841);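 note: plate controls were DMSO in galactose medium for no effect and cells in plain SD medium for full effect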
Conditions: S. cerevisiae NALP1/ASC/Caspase-1 reporter, beta-gal luminescence; at 10 µM; active compounds read high

| SMILES | inhibition |
| --- | --- |
| CCOC(=O)/C=C/C(=O)Nc1cccc([N+](=O)[O-])c1 | 66.3% (active) |
| COc1ccc(Cl)cc1C(=O)O/N=C(\N)c1ccc(Cl)cc1 | 35.3% (inactive) |
| COc1ccc(N2C(=O)C(Cl)=C(Nc3c(C)n(C)n(-c4ccccc4)c3=O)C2=O)cc1 | 36.8% (inactive) |
| Fc1ccc(NC(=S)N2CCSC2c2cccs2)cc1 (centres undefined) | 17.1% (inactive) |
| CC(CCc1ccccc1)NC(=O)c1cc2sccc2n1C (centres undefined) | 46.2% (inactive) |
| Cc1cc(C)cc(N2C(=O)CC(Sc3ncn[nH]3)C2=O)c1 (centres undefined) | 62.3% (active) |
| C=CCOc1ccc2ccccc2c1/C=N/O | 52.7% (active) |
| CC1CCN(CCOc2cccc(Br)c2)CC1 | 36% (inactive) |
| Cc1[nH]c2ccccc2c1C(=O)CSc1nc2ncc(Cl)cc2[nH]1 | 25.4% (inactive) |
| O=C1/C(=C/c2cccnc2)SC(=S)N1C1CCS(=O)(=O)C1 (centres undefined) | 44.6% (inactive) |
| CCOP(=O)(C1=C(O)C(=O)C(C(C)(C)C)=CC1=O)c1ccccc1 (centres undefined) | 24.9% (inactive) |
| Cc1c([N+](=O)[O-])c(C(=O)Nc2ccc3c(c2)OCCO3)nn1C | 27.4% (inactive) |
| Cc1ccc(N2C(=O)CC(Sc3ccccc3C(=O)O)C2=O)cc1 (centres undefined) | 40.4% (inactive) |
| COc1cc(Cc2cnc(N)nc2N)cc(OC)c1OC | 24.9% (inactive) |
| CCC(C)C(=O)N1c2ccccc2C(=C2SC(C(=O)OC)=C(C(=O)OC)S2)C(=S)C1(C)C (centres undefined) | 40% (inactive) |
| CC(C)Oc1ccc2c(=O)c(-c3ccccc3)coc2c1 | 66.2% (active) |
| CCCCNC(=O)C(=O)N/N=C/c1cccc(Br)c1 | 45.6% (inactive) |
| COn1c2c(c3c4nonc4ccc31)CCCC2 | 30.4% (inactive) |
| COc1cccc(CNC(=O)CSc2ccc(-c3ccncc3)nn2)c1 | 34.1% (inactive) |
| CCOC(=O)c1cnc2ccccc2c1Nc1cc(C(=O)O)ccc1C | 26.6% (inactive) |
| CCn1c(C(=O)N2CCc3ccccc3C2)cc2oc3ccccc3c21 | 32.4% (inactive) |
| CCc1cccc2c(C(=O)CSc3nncn3-c3ccc(OC)cc3)c[nH]c12 | 25.8% (inactive) |

| SMILES | inhibition |
| --- | --- |
| CCCCCCNc1nc(NCc2ccco2)nc(OCC)n1 | 52.5% (active) |
| Cc1cc(=O)n2ccccc2c1C#N | 9.65% (inactive) |
| O=C(Nc1ccc(-c2nc3ccccc3s2)cc1)C1=COCCO1 | 25.9% (inactive) |
| COc1ccc(OCC(=O)NC(=S)N2CCCc3ccccc32)cc1 | 28.5% (inactive) |
| COc1ccccc1N1CCN(C(=O)CSc2ncnc3scc(-c4ccccc4)c23)CC1 | 47.8% (inactive) |
| Cn1nc(-c2ccc(Cl)cc2)nc2c(=O)n(C)c(=O)nc1-2 | 97.7% (active) |
| O=[N+]([O-])c1cc(C(F)(F)F)ccc1NCCc1c[nH]c2ccc(O)cc12 | 51.8% (active) |
| N#Cc1ccc(-c2ccc(Cl)cc2)nc1SCC(=O)c1cccc(Cl)c1 | 26.4% (inactive) |
| O=C(c1ccc(Br)o1)N(c1ccccn1)C1CCCCC1 | 41.8% (inactive) |
| CC(C)c1nc2sc3c(=O)[nH]c(=S)[nH]c3c2c2c1CCC2 | 30.2% (inactive) |
| O=C(/C=C/c1ccccc1)N1CCC(c2ccccc2)C1 (centres undefined) | 54% (active) |
| CCCCNC1CCS(=O)(=O)C1 (centres undefined) | 24% (inactive) |
| COc1cccc(/C=N/NC(=O)CNC(=O)C2COc3ccccc3O2)c1O (centres undefined) | 41% (inactive) |
| COc1ccccc1NC(=O)c1ccc(C)s1 | 38.7% (inactive) |
| CCOC(=O)c1sc(=S)n(-c2ccc(OC)cc2)c1C | 38.4% (inactive) |
| CCCCNC(=O)Nc1nnc(-c2ccc(Cl)cc2)o1 | 44.9% (inactive) |
| O=C(Nc1cccc(O)c1)c1cc(-c2ccco2)on1 | 74.8% (active) |
| COc1ccc(NC(=O)c2ccc(C)cc2)c(OC)c1 | 37.7% (inactive) |
| Cc1c(NC(=O)c2cc3c(s2)-c2ccccc2OC3)cccc1[N+](=O)[O-] | 34.7% (inactive) |
| CN(C)Cc1ccccc1COc1ccccc1 | 23.2% (inactive) |
| Oc1ccc2ccccc2c1CN1CCN(c2ccccc2)CC1 | 33.5% (inactive) |
| CCSc1nnc(NC(=O)c2ccc(C)o2)s1 | 54.3% (active) |

| SMILES | inhibition |
| --- | --- |
| CCOc1nc(N2CCOCC2)nc(N2CCOCC2)n1 | 29.6% (inactive) |
| CCOc1ccccc1N/C=C(\C#N)c1nc2ccccc2n1C | 12.5% (inactive) |
| CC[N+]1(CC)CC2=Cc3c(ccc4ccccc34)CC2C1 (centres undefined) | 14.5% (inactive) |
| CCN1CCN(C(=O)N[C@@H](C(=O)N[C@@H]2C(=O)N3[C@@H]2SC(C)(C)[C@@H]3C(=O)O)c2ccccc2)C(=O)C1=O | 45.5% (inactive) |
| CC1(C)COC(/C=C/c2ccc([N+](=O)[O-])cc2)=N1 | 74.7% (active) |
| COc1ccc2nc3oc(C(=O)Nc4ccc(OC)c(OC)c4)cc3cc2c1 | 23.6% (inactive) |
| CCNc1ccc(Br)cc(C(=O)/C=C/c2c(Cl)cccc2Cl)c1=O | 39.5% (inactive) |
| CC(C)c1nc2sc3c(=O)[nH]cnc3c2c2c1CCC2 | 22% (inactive) |
| Cc1ccc(/C=N/NC(=O)c2ccc3nc[nH]c3c2)o1 | 31.1% (inactive) |
| O=C(CCC1CCCCC1)N1CCN(Cc2ccc3c(c2)OCO3)CC1 | 59.6% (active) |
| COc1cc(/C=C/C(=O)c2ccc(Cl)s2)cc(OC)c1O | 50.9% (active) |
| O=C1S/C(=C\c2ccc(N3CCOCC3)o2)C(=O)N1c1ccccc1 | 45.5% (inactive) |
| O=C1CSC(=S)N1c1cccc(O)c1 | 99% (active) |
| CC(C)N(C)CCOC(=O)c1ccccc1Br | 30.6% (inactive) |
| CCOC(=O)C(C(=O)OCC)C(C(=O)OCC)N1CCOCC1 (centres undefined) | 64.8% (active) |
| CCOc1ccccc1C(=O)Nc1cnn(Cc2ccc(F)cc2)c1 | 57.7% (active) |
| Clc1ccc(CO/N=C2\CCCc3nonc32)c(Cl)c1 | 44.9% (inactive) |
| C=CCNC(=S)N/N=C(\C)c1ccccn1 | 57.5% (active) |
| Cc1cc(N/N=C/c2ccccc2Cl)nc(NCc2ccccc2)n1 | 43.6% (inactive) |
| CCN(C(=O)COC(=O)c1cccnc1Nc1cccc(C(F)(F)F)c1)C1CCS(=O)(=O)C1 (centres undefined) | 45.4% (inactive) |
